Screens deposited in PubChem BioAssay by National Center for Advancing Translational Sciences (NCATS).
Shown are actives, neighbours in structure and some others; about 1.2% of the full set was active somewhere.
RXFP1 agonist – qHTS Assay for Agonists of the Relaxin Receptor RXFP1. Relaxin receptor 1 (Homo sapiens), Q9HBX9. HEK293T-RXFP1 cAMP TR-FRET, 30 min; response scale: percent of porcine relaxin response, buffer zero. Potency, µM (doses to about 57.5 µM), inactives show top-dose activation, hits mostly activators. 370,000 tested, 0.3% active. AID 2676, 2010; active means well fitted activation curve with a large enough effect; inconclusive means small, poorly fitted or top-dose-only effect; further: potency means the concentration at half of the fitted maximal effect; on the % scale 0 is the no-effect control and ±100 the full control effect; nearly all actives have a fitted effect of over 60% in size
Target sequence (Q9HBX9 whole entry, looked up): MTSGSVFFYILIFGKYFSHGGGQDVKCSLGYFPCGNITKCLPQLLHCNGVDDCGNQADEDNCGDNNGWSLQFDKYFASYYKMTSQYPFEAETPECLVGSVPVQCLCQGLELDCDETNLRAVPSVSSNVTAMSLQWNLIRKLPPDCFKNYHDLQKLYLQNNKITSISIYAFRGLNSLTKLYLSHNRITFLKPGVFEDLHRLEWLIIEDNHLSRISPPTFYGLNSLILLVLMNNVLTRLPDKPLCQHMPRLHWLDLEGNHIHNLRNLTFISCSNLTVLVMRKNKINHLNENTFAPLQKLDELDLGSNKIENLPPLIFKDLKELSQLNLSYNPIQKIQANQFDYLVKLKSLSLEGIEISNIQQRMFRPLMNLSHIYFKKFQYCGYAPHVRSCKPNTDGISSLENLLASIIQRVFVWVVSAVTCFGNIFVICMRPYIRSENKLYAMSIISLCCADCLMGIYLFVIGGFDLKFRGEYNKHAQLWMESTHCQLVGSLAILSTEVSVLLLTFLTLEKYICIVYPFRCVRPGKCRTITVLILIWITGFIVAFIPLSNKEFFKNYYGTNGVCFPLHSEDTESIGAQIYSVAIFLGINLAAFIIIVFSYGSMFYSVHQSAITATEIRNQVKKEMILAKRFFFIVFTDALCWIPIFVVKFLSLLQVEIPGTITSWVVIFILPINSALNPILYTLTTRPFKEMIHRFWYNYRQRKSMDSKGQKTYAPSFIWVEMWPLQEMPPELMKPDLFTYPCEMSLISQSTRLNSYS
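cAMP rise read by TR-FRET after 30 min, 37C compound exposure (up to 58 uM) in RXFP1-transfected HEK293 cells with Ro 20174 present. EC50 from Hill-equation fits, with 29 nM porcine relaxin as 100% and buffer as basal.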
gsp antag – qHTS for Antagonists of gsp, the Etiologic Mutation Responsible for Fibrous Dysplasia/McCune-Albright Syndrome: qHTS. gsp-mutant cells, cAMP HTRF, 30 min. Potency, µM (titrated, usually from 76.9 µM), without a hit: at the highest dose activity change, negative = inhibition, most hits filed as inhibitors. 340,000 tested, 0.4% active. AID 624288, 2012; calls by dose curve; cell line not stated here;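 further: intracellular cAMP measured with PDE inhibitor Ro 20-1724 present during compound exposure; potency means the concentration at half of the fitted maximal effect; on the % scale 0 is the no-effect control and ±100 the full control effect; nearly all actives have a fitted effect of over 65% in size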
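HTRF cAMP measurement after 30 min RT detection following 30 min, 37C compound treatment alongside […] (added as 300 uM solution) in G418-selected cells seeded at 2000/well and grown 16–24 h.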
gsp ag – qHTS for Agonist of gsp, the Etiologic Mutation Responsible for Fibrous Dysplasia/McCune-Albright Syndrome: qHTS; gsp mutant cells, cAMP HTRF, 30 min; Potency, µM (titrated, usually from 76.9 µM), without a hit: top-dose activation (cAMP increase), most hits filed as activators; 340,000 tested, 0.13% active; AID 624287, 2012; active means well fitted activation curve with a large enough effect; inconclusive means small, poorly fitted or top-dose-only effect, or another doubt; inactive means no such curve, though single readings can be large or run the other way; cell line not stated here;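 further: phosphodiesterase inhibitor Ro 20-1724 added with compounds to block cAMP breakdown; potency means the concentration at half of the fitted maximal effect; nearly all actives have a fitted effect of over 60% in size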
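Cells in DMEM/10% FBS with G418 were pretreated with compounds in DMSO plus […] (300 uM stock) for 30 min at 37C. cAMP was measured by HTRF (cAMP-d2 plus anti-cAMP antibody-K) after 30 min at room temperature.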
Akt phos inh – HTS Assay for Inhibitors of Akt Phophorylation: Primary Screen; Neuro2A IGF-stimulated pAkt S473 HTRF, 20 min; hits give low values; activity change, % for hits at 50 µM; 360,000 tested, 0.32% active; AID 651550, 2012; in the data active means activity change below about -80%; inconclusive means mostly about -51% to -80%; further: on the % scale 0 is the no-effect control and ±100 the full control effect
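Neuro2A cells (4,500/well, DMEM with 0.5% FBS) were treated with compound at a single 50 µM final concentration, stimulated with 6 nM IGF for 20 min at 37 °C, and lysed. Phospho-Akt Ser473 was read by HTRF as 665/615 ratio ×10^4.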
RXFP1 antag – qHTS Assay for Antagonists of the Relaxin Receptor RXFP1; activity change, negative = inhibition, % at 57.5 µM; 350,000 tested, 0.59% active; HEK293-RXFP1, relaxin-stimulated cAMP HTRF, 30 min; hits give low values;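 active means activity change of -60% or lower, but not beyond a set lower limit; inconclusive means change between -60% and -40%, or beyond the set limit; inactive means change above -40%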; further: on the % scale 0 is the no-effect control and ±100 the full control effect
The depositor's hits bear a star; i = inactive; ? = inconclusive; · = not tested or not shown; [ ] = remark or other dose.

SMILES	RXFP1 agonist	gsp antag	gsp ag	Akt phos inh	RXFP1 antag
COc1ccc(C(=O)OC2=C(C(=O)c3ccccc3)N(C)S(=O)(=O)c3ccccc32)cc1OC	1.7%	·	·	·	-6.7
CCOC(=O)c1c(C)oc2c(Cl)cc(NS(=O)(=O)c3ccc(Cl)c(C)c3)cc12	0.3%	·	·	·	-36.9
COc1ccc(-c2csc(NC(C)=O)n2)cc1OC	2.5%	1.9%	-3.9%	i	-0.9
CCCC(=O)NCCc1nc2ccccc2n1C	0.8%	1.2%	20.8%	-124.1%*	-5.5
CC1C(=O)N2CCCc3cc(S(=O)(=O)NCCc4ccccc4)cc1c32 (stereo unspecified)	2.0%	-2.3%	?	i	-11.8
O=c1c2sccc2nc(SCc2cc(=O)n3cc(Br)ccc3n2)n1Cc1ccccn1	25.1µM*	5.6%	24.7%[15.4 µM]	i	11.8
COC(=O)c1[nH]c(C)c(/C(O)=C2\C(=O)C(=O)N(CCN3CCOCC3)C2c2cccs2)c1C (stereo unspecified)	5.7%	13.8%	17.3%	-96.2%*	4.3
CCc1ccccc1Nc1sc(C(=O)c2ccccc2)c(N)c1S(=O)(=O)c1ccccc1	0.4%	·	·	·	-5.9
O=C1CCCC/C1=C\Nc1ccccc1C(=O)O	0.9%	7.0%	-1.6%	i	0.5
CCOc1ccc(NC(=O)N2CC=C(c3c[nH]c4ccccc34)CC2)cc1	2.7%	·	·	·	-31.7
CCOC(=O)c1cc(-c2ccc(F)cc2)n(CCC(=O)NC2CCC(C)CC2)c1C (stereo unspecified)	3.1%	·	·	·	-34.0
COc1cccc(Oc2cncnc2-c2ccc(OC)cc2O)c1	0.9%	28.2µM*	14.2%	i	-3.5
O=C1CSc2ccc(C(=O)Nc3cccc(S(=O)(=O)Nc4ccc(Br)cc4)c3)cc2N1	1.8%	39.8µM*	-14.8%	i	-13.2
Cc1cc(C)c(NC(=O)C(=O)NCC(c2cccnc2)N2CCN(c3ccccc3F)CC2)c(C)c1 (stereo unspecified)	3.0%	·	·	·	-11.6
CCCCCCCCCn1c2c(c(=N)c3c1CCC3)CCC2	1.1%	5.2%	-6.1%[15.4 µM]	i	-70.2*
Cc1ccc(S(=O)(=O)C(CNC(=O)COc2ccccc2)c2ccco2)cc1 (stereo unspecified)	-1.4%	·	·	·	-10.1
COc1ccc(C(=O)NCC(c2ccc(N(C)C)cc2)N2CCc3ccccc32)cc1 (stereo unspecified)	0.7%	·	·	·	-17.2
O=C(Nc1sc2c(c1C(=O)O)CCCCC2)c1ccccc1	1.5%	-27.5%	?	i	-22.2
CCn1cc(S(=O)(=O)c2cc(C)cc(C)c2)c(=O)c2cc(F)c(N3CCN(c4ccccc4)CC3)cc21	4.3%	·	·	·	-13.4
Cc1[nH]c(N=Nc2ccccc2)nc1N=Nc1ccccc1	0.2%	-17.6%	3.0%[15.4 µM]	i	-93.7*
CC(C)CCn1c2ccccc2c2cc(CC(N)=O)ccc21	0.4%	1.4%	2.1%	i	-72.4*
CCOC(=O)C(=O)/C(C#N)=C/Nc1ccc(F)cc1	0.0%	5.4%	12.4%	i	-0.4
O=C(O)CCC(=O)Nc1nnc(C(F)(F)F)s1	7.4%	1.7%	-9.6%	i	-1.7
O=C1NC(=Nc2ccc(O)cc2)S/C1=C/c1ccco1	-0.6%	0.2%	-5.2%	i	-61.3*
O=C(O)Cc1ccccc1Oc1ccc(Cl)cc1Cl	·	·	·	·	-8.6
SMILES	RXFP1 agonist	gsp antag	gsp ag	Akt phos inh	RXFP1 antag
COc1ccc(NC(=O)CCS(=O)(=O)c2cccc3nonc23)c(OC)c1	0.4%	-9.0%	-14.1%	-112.7%*	-13.9
Cc1ccc(-c2nc3cc(NC(=O)C(C)C)ccc3o2)cc1	-3.4%	-6.5%[15.4 µM]	21.0%	i	-11.0
Cc1ccc(NCN2C(=O)c3ccccc3C2=O)c(C)c1	0.8%	6.3%	-34.7%	i	-3.5
O=C(N/N=C/C=C/c1ccco1)c1ccccc1Cl	1.5%	-5.3%	?	i	-81.7*
CCCc1nc(SCC(=O)N2CCC(Cc3ccccc3)CC2)c2c(=O)n(C)c(=O)n(C)c2n1	1.9%	25.1µM*	?	i	3.4
Fc1ccc(C2CC(c3ccccc3)Nc3ncnn32)cc1 (stereo unspecified)	-0.5%	11.2µM*	8.1%	i	·
Nc1ccc(Br)c2cccnc12	2.2%	-15.6%	-12.0%[15.4 µM]	i	-64.9*
O=C(NC1CCCCC1)c1ccc(CNc2nc(=S)[nH]c3ccccc23)cc1	0.1%	-14.6%	6.3%[15.4 µM]	i	-80.8*
O=C(CCn1c(=S)[nH]c2cc3c(cc2c1=O)OCO3)NCc1ccccc1Cl	?	19.4%	23.4%	i	-69.8*
Cc1cc(NCCCn2ccnc2)n2ncc(-c3ccccc3)c2n1	1.6%	-3.4%[15.4 µM]	5.8%	-90.5%*	-1.5
CC(C)c1ccc(CNc2nc(-c3ccco3)nn2C(=O)c2ccc([N+](=O)[O-])cc2)cc1	-0.9%	·	·	·	-10.5
O=C1NC(c2cccc3ccccc23)Nc2ccccc21 (stereo unspecified)	·	6.1%	6.3%	i	-1.2
CCc1nc(N2CCN(S(C)(=O)=O)CC2)c2c3c(sc2n1)CCCC3	0.2%	?	0.1%	i	-5.3
CC1=C(C(=O)Nc2ccccc2)C(c2cccs2)n2nnnc2N1 (stereo unspecified)	1.5%	-0.4%	1.7%	-95.7%*	-8.1
COc1ccc(OC)c2c(N3CC(C)OC(C)C3)cc(C(F)(F)F)nc12 (stereo unspecified)	3.9%	-0.7%	4.7%	-114.2%*	-6.7
CCC(C)S(=O)(=O)c1oc(-c2ccc(F)cc2)nc1S(=O)(=O)c1ccc(F)cc1 (stereo unspecified)	1.7%	·	·	·	?
Cc1cc2oc(=O)c(CC(=O)NCCc3ccccc3F)c(C)c2c2occ(C(C)(C)C)c12	-0.1%	·	·	·	-5.9
O=C(CCC1N=C2c3ccccc3N=C(SCC(=O)NCC3CCCO3)N2C1=O)NCc1ccc(F)cc1 (stereo unspecified)	28.8%	6.2%	?	·	-69.0*
COc1ccc(NC(=O)C(C)n2nnc3sc(-c4ccccc4)cc3c2=O)cc1Cl (stereo unspecified)	0.4%	·	·	·	-21.3
COc1cccc(NC(=O)C(=O)N2CCOCC2)c1	-0.8%	11.6%	-14.3%	-100.3%*	-14.7
Cc1ccc(CN(C)CC(=O)Nc2ccc3c(c2)CCC3)cc1	-0.2%	-5.2%	25.8%	i	-64.2*
COc1cccc(CCNC(=O)c2cnc3sc(N4CCCCCC4)nn3c2=O)c1	2.6%	·	·	·	-10.5
